According to PubChem BioAssay (EPA / NIEHS):
Values joined by “and” are separate entries in the source; they are usually repeats but may differ in a detail not shown here. Equal values may be shown once. Records with an inconclusive call do not appear. Where a structure was tested more than once in an assay, its records may differ in their call. Active and inactive are the calls of the source. How the source made its calls, unless noted: active means hit-call score of the fitted dose curve at least 0.9, where 1 is the maximum; inactive means score below 0.9.

How the values were obtained:
[1] = BSK_3C_VCAM1: BioMAP Diversity Plus: 3C Assay for Vascular cell adhesion molecule 1 (VCAM1) Biomarker Activity (AID 2282999); conditions: BioMAP 3C HUVEC, VCAM1 ELISA, cytokine-stimulated; actives raise or lower the signal
Method in brief: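 Vascular primary endothelium (human umbilical vein) was exposed to chemicals and assayed 24 h later. VCAM-1 levels came from ELISA, with DMSO serving as baseline for bidirectional fitting.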

[2] = BSK_4H_Eotaxin3: BioMAP Diversity Plus: 4H Assay for Eotaxin 3 Biomarker Activity (AID 2283000); conditions: primary human endothelial cells (HUVEC); actives raise or lower the signal
Method in brief: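 Human umbilical vein endothelial cells (BSK_4H system) dosed with test chemical; Eotaxin-3 (CCL26) measured by ELISA 24 h after dosing. Bidirectional curve fitting relative to DMSO negative control as baseline.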

[3] = target: human Peroxisome Proliferator-activated Receptor alpha (PPARa), PPARA (gene 5465) (UniProt Q07869); assay: ATG_PPARa_TRANS: Attagene TRANS-FACTORIAL HepG2 Assay for human Peroxisome Proliferator-activated Receptor alpha (PPARa) (AID 2283001; active means hit-call score of the fitted dose curve at least 0.9, where 1 is the maximum;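 on AC50: potency for gain of reporter signal over DMSO so agonist or activator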)
human Peroxisome Proliferator-activated Receptor alpha (PPARa), PPARA (gene 5465), sequence (Q07869 whole entry, looked up, the tested form may be a part): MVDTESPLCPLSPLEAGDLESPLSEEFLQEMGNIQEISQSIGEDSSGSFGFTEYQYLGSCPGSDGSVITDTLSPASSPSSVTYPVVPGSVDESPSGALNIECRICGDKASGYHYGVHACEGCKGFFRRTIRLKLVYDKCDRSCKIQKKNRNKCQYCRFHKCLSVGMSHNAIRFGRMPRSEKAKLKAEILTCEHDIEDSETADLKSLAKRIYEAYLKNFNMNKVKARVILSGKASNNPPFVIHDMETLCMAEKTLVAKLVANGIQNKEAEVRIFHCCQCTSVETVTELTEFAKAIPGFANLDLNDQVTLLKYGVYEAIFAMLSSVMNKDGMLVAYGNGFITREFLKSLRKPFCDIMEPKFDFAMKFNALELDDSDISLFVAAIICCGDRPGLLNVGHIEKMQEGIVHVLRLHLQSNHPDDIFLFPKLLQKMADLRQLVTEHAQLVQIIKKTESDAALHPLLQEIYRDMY
Method in brief: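 Exposure: 24 h, transiently transfected HepG2 cells. Endpoint: GAL4-UAS reporter mRNA, RT-PCR with capillary electrophoresis fluorescence. Baseline: DMSO; increases fitted.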

[4] = target: human Peroxisome Proliferator-activated Receptor delta (PPARd), PPARD (gene 5467) (UniProt Q03181); assay: ATG_PPARd_TRANS: Attagene TRANS-FACTORIAL HepG2 Assay for human Peroxisome Proliferator-activated Receptor delta (PPARd) (AID 2283002; active means hit-call score of the fitted dose curve at least 0.9, where 1 is the maximum)
human Peroxisome Proliferator-activated Receptor delta (PPARd), PPARD (gene 5467), sequence (Q03181 whole entry, looked up, the tested form may be a part): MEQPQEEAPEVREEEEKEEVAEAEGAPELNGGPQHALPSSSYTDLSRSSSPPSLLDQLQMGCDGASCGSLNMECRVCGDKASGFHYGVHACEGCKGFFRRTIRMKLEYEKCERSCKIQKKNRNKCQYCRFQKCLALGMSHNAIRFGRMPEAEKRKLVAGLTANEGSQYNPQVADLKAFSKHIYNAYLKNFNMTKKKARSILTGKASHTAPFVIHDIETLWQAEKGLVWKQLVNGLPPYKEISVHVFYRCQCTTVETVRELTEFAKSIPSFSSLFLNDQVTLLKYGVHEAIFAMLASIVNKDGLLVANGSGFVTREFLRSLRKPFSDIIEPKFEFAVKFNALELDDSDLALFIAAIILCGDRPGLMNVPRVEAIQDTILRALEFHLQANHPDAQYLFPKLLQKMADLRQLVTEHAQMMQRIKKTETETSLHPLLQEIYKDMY
Method in brief: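 Multiplexed trans-activation format: HepG2 liver cells expressing exogenous NR-Gal4 chimeras and GAL4-UAS reporters were exposed for 24 h. Reporter mRNA was detected by RT-PCR with capillary electrophoresis fluorescence; activity fitted as gain of signal relative to DMSO.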

[5] = read-out: Intercellular Adhesion Molecule 1 (ICAM1), ICAM1 (gene 3383); assay: BSK_3C_ICAM1: BioMAP Diversity Plus: 3C Assay for Intercellular Adhesion Molecule 1 (ICAM1) Biomarker Activity (AID 2283003); conditions: primary human endothelial cells (HUVEC); actives raise or lower the signal
Method in brief: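 ELISA read-out of ICAM-1; HUVEC (primary human), 3C system, 24 h post-dosing; bidirectional fit vs DMSO baseline.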

[6] = target: Retinoic acid receptor alpha (Homo sapiens) (UniProt P10276); assay: ATG_RARa_TRANS: Attagene TRANS-FACTORIAL HepG2 Assay for human Retinoic Acid Receptor alpha (RARa) (AID 2283005; active means hit-call score of the fitted dose curve at least 0.9, where 1 is the maximum)
Retinoic acid receptor alpha (Homo sapiens), sequence (P10276 whole entry, looked up, the tested form may be a part): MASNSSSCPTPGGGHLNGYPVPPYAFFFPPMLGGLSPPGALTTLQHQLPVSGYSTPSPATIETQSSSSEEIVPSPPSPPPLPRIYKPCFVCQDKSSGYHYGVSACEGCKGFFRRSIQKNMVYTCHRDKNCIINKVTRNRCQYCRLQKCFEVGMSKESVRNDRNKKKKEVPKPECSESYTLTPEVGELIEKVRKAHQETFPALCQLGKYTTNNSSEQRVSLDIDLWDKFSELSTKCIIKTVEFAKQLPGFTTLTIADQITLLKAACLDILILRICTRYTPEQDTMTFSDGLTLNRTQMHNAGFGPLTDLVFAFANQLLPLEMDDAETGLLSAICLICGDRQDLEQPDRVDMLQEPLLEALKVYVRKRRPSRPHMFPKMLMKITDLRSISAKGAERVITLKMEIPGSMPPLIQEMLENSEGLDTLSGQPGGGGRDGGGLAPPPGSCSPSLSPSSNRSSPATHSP
Method in brief: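 HepG2 cells transiently transfected with multiple reporter units expressing chimeric RARα-GAL4 fusion, with GAL4-UAS-driven reporters. After 24 h compound exposure, reporter mRNA induction quantified by RT-PCR and capillary electrophoresis with fluorescent labeling; gain-of-signal fitted relative to DMSO control.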

[7] = BSK_3C_Proliferation: Cell Proliferation Assessment in the BioMAP Diversity Plus: 3C Assay (AID 2283006); conditions: primary human endothelial cells (HUVEC);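 on AC50: potency may reflect either rise or fall in cell number versus DMSO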
Method in brief: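 HUVEC, sub-confluent; 48 h chemical exposure; 10% TCA fix, 0.1% SRB stain, A560 total protein. Gain or loss of signal fitted both directions vs DMSO control.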

[8] = target: Peroxisome proliferator-activated receptor gamma (Homo sapiens) (UniProt P37231); assay: ATG_PPARg_TRANS: Attagene TRANS-FACTORIAL HepG2 Assay for human Peroxisome Proliferator-activated Receptor-gamma (PPARg) (AID 2283007; active means hit-call score of the fitted dose curve at least 0.9, where 1 is the maximum)
Method in brief: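 Transient transfection of HepG2 with GAL4-UAS-driven reporter units; chemical dosing 24 h; total RNA → oligo(dT) RT → PCR with reporter primers → 6-FAM primer extension → HpaI digest 2 h 37 C → capillary electrophoresis. Positive direction vs DMSO.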

[9] = target: Nuclear receptor subfamily 1 group I member 2 (Homo sapiens) (UniProt O75469); assay: ATG_PXR_TRANS: Attagene TRANS-FACTORIAL HepG2 Assay for human Pregnane X Receptor (PXR) (AID 2283008; active means hit-call score of the fitted dose curve at least 0.9, where 1 is the maximum)
Nuclear receptor subfamily 1 group I member 2 (Homo sapiens), sequence (O75469 whole entry, looked up, the tested form may be a part): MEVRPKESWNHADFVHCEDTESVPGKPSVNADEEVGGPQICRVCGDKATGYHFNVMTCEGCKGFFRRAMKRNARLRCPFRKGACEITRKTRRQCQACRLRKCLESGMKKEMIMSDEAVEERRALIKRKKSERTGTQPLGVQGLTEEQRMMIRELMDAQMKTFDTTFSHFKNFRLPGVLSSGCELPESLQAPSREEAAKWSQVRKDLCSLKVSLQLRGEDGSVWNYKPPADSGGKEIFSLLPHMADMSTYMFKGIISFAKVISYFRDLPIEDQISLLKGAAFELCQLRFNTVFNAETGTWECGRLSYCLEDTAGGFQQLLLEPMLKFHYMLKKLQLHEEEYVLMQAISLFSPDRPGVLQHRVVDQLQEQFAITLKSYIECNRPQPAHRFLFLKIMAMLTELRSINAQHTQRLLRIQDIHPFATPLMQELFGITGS
Method in brief: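 Trans-factorial format: exogenous NR-Gal4 fusion activity, not endogenous factor, in transfected human HepG2 liver cells. After 24 h dosing, RNA isolated, reverse-transcribed, amplified and resolved by capillary electrophoresis; induction scored versus DMSO.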

[10] = target: human RAR-related Orphan Receptor gamma (RORg), RORC (gene 6097) (UniProt P51449); assay: ATG_RORg_TRANS: Attagene TRANS-FACTORIAL HepG2 Assay for human RAR-related Orphan Receptor gamma (RORg) (AID 2283011; active means hit-call score of the fitted dose curve at least 0.9, where 1 is the maximum)
human RAR-related Orphan Receptor gamma (RORg), RORC (gene 6097), sequence (P51449 whole entry, looked up, the tested form may be a part): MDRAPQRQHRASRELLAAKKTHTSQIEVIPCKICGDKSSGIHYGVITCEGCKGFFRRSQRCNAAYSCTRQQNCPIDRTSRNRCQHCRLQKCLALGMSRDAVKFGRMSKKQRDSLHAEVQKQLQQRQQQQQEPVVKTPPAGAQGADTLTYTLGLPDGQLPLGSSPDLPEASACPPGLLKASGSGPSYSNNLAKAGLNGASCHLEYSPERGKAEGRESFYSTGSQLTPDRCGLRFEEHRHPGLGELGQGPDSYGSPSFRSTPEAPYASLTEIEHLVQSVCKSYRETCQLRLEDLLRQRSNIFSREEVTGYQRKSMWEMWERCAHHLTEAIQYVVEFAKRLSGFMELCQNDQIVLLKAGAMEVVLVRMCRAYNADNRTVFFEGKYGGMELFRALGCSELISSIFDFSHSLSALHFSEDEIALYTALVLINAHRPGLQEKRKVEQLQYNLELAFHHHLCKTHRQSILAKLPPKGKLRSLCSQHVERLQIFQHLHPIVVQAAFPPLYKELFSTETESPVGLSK
Method in brief: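 Reporter transcripts from a transfected RORg-GAL4 chimera in HepG2 cells were quantified 24 h after dosing by RT-PCR, 6-FAM labelling, HpaI digestion and capillary electrophoresis; increases over DMSO baseline were fitted.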

[11] = target: Retinoic acid receptor RXR-alpha (Homo sapiens) (UniProt P19793); assay: ATG_RXRa_TRANS: Attagene TRANS-FACTORIAL HepG2 Assay for human Retinoid X Receptor alpha (RXRa) (AID 2283012; active means hit-call score of the fitted dose curve at least 0.9, where 1 is the maximum)
Method in brief: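 Read-out: fluorescent reporter-transcript fragments quantified by capillary electrophoresis after RT-PCR. Transiently transfected HepG2 cells carrying GAL4-UAS reporters and NR-GAL4 chimeras were exposed to chemical for 24 h; activity scored as increase over DMSO.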

[12] = target: human Retinoid X Receptor beta (RXRb), RXRB (gene 6257) (UniProt P28702); assay: ATG_RXRb_TRANS: Attagene TRANS-FACTORIAL HepG2 Assay for human Retinoid X Receptor beta (RXRb) (AID 2283013; active means hit-call score of the fitted dose curve at least 0.9, where 1 is the maximum)
human Retinoid X Receptor beta (RXRb), RXRB (gene 6257), sequence (P28702 whole entry, looked up, the tested form may be a part): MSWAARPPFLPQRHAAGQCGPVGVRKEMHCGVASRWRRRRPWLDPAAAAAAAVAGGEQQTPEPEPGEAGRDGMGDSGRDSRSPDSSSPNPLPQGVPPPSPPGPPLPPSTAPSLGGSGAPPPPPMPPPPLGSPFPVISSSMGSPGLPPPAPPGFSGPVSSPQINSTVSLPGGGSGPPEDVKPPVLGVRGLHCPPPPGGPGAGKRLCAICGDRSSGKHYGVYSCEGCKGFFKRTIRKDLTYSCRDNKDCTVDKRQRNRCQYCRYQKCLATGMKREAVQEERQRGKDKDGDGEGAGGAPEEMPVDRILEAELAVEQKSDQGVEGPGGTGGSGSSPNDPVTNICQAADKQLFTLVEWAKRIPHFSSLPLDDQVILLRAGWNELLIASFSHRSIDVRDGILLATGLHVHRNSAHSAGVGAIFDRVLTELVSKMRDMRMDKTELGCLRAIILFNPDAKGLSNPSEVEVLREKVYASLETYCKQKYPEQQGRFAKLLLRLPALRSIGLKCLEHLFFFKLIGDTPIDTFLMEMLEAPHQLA
Method in brief: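 Read-out: reporter mRNA induction via RT-PCR plus capillary electrophoresis fluorescence, analysed as signal increase relative to DMSO. Cells were human HepG2, transiently transfected with GAL4-UAS reporter constructs and chimeric receptor-Gal4 fusions, dosed for 24 h.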

[13] = target: human Thyroid Receptor alpha (THRa1), THRA (gene 7067) (UniProt P10827); assay: ATG_THRa1_TRANS: Attagene TRANS-FACTORIAL HepG2 Assay for human Thyroid Receptor alpha (THRa1) (AID 2283014; active means hit-call score of the fitted dose curve at least 0.9, where 1 is the maximum)
human Thyroid Receptor alpha (THRa1), THRA (gene 7067), sequence (P10827 whole entry, looked up, the tested form may be a part): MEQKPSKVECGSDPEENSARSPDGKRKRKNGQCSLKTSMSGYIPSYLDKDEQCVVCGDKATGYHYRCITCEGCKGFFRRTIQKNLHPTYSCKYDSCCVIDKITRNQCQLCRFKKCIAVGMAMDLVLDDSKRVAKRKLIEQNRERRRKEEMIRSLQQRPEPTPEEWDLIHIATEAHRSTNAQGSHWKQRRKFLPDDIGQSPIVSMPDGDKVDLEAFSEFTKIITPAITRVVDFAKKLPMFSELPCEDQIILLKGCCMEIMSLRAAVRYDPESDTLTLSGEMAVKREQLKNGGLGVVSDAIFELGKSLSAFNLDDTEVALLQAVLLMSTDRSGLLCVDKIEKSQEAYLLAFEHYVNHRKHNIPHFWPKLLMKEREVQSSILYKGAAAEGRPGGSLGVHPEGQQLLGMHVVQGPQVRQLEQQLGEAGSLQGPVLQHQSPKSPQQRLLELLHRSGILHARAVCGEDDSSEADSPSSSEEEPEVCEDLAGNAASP
Method in brief: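 Transcripts from GAL4-UAS-driven reporters, measured after 24 h compound exposure by RT-PCR plus capillary electrophoresis of 6-FAM-labeled fragments, were fitted for gain of signal relative to DMSO. Cells: transiently transfected HepG2 expressing NR-Gal4 chimeras.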

[14] = read-out: E-selectin (Homo sapiens) (UniProt P16581); assay: BSK_3C_Eselectin: BioMAP Diversity Plus: 3C Assay for Eselectin Biomarker Activity (AID 2283015); conditions: primary human endothelial cells (HUVEC); actives raise or lower the signal;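 further: cell surface E-selectin protein quantified by ELISA 24 h after dosing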
Method in brief: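 E-selectin ELISA readout, fitted bidirectionally relative to DMSO, taken 24 h post-dosing in HUVEC cultures of the 3C system. Overt cytotoxicity tracked with sulforhodamine B staining of parallel wells.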

[15] = read-out: Interleukin-1 alpha (IL1a), IL1A (gene 3552); assay: BSK_BE3C_IL1a: BioMAP Diversity Plus: BE3C Assay for Interleukin-1 alpha (IL1a) Biomarker Activity (AID 2283016); conditions: primary human bronchial epithelial cells; actives raise or lower the signal
Method in brief: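 ELISA read-out of IL-1a from human lung bronchial epithelial primary cells, 24 h post-dose. Gain or loss of signal fitted relative to DMSO negative control.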

[16] = read-out: Monocyte Chemoattractant Protein-1 (MCP1), CCL2 (gene 6347); assay: BSK_3C_MCP1: BioMAP Diversity Plus: 3C Assay for Monocyte Chemoattractant Protein-1 (MCP1) Biomarker Activity (AID 2283017); conditions: primary human endothelial cells (HUVEC); actives raise or lower the signal
Method in brief: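 MCP-1 was measured by ELISA 24 h after dosing in primary HUVEC 3C cultures and fitted in both directions relative to DMSO; cytotoxicity was checked by SRB total-protein staining in parallel wells.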

[17] = read-out: Monocyte Chemoattractant Protein-1 (MCP1), CCL2 (gene 6347); assay: BSK_4H_MCP1: BioMAP Diversity Plus: 4H Assay for Monocyte Chemoattractant Protein-1 (MCP1) Biomarker Activity (AID 2283018); conditions: primary human endothelial cells (HUVEC); actives raise or lower the signal
Method in brief: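 HUVEC primary cells, 24 h post-dose, MCP-1 by ELISA. Gain or loss of signal fitted bidirectionally vs DMSO baseline. Cytotoxicity: SRB stain (0.1% after 10% TCA fixation), read 560 nm, parallel cultures.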

[18] = target: human RAR-related Orphan Receptor beta (RORb), RORB (gene 6096) (UniProt Q92753); assay: ATG_RORb_TRANS: Attagene TRANS-FACTORIAL HepG2 Assay for human RAR-related Orphan Receptor beta (RORb) (AID 2283010; active means hit-call score of the fitted dose curve at least 0.9, where 1 is the maximum)
Method in brief: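 HepG2, transient MRTU transfection (GAL4-UAS reporters, exogenous NR-Gal4 chimeras); 24 h compound exposure; total RNA → RT-PCR → 6-FAM primer extension → HpaI digest → CE fluorescence. Positive direction vs DMSO baseline.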

[19] = target: human Retinoic Acid Receptor beta (RARb), RARB (gene 5915) (UniProt P10826); assay: ATG_RARb_TRANS: Attagene TRANS-FACTORIAL HepG2 Assay for human Retinoic Acid Receptor beta (AID 2283004; active means hit-call score of the fitted dose curve at least 0.9, where 1 is the maximum)
human Retinoic Acid Receptor beta (RARb), RARB (gene 5915), sequence (P10826 whole entry, looked up, the tested form may be a part): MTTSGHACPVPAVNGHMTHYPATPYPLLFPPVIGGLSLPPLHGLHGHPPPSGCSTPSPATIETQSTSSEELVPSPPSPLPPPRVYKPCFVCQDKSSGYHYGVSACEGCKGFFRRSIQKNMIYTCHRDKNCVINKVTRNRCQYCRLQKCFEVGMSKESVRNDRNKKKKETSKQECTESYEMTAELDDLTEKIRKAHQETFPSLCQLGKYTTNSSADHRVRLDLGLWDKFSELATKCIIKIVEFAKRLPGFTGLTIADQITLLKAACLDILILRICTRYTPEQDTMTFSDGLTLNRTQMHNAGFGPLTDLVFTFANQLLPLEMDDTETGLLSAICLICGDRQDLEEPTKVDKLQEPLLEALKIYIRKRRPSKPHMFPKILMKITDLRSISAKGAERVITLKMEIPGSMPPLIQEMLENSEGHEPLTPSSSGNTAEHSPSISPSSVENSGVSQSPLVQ
Method in brief: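 Induction of reporter mRNA from a chimeric RARb-Gal4 construct was measured by RT-PCR, FAM labelling, HpaI digestion and capillary electrophoresis. Measurements followed 24 h compound treatment of transiently transfected human HepG2 liver cells, with DMSO as baseline.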

[20] = target: human Retinoic Acid Receptor gamma (RARg), RARG (gene 5916) (UniProt P13631); assay: ATG_RARg_TRANS: Attagene TRANS-FACTORIAL HepG2 Assay for human Retinoic Acid Receptor gamma (RARg) (AID 2283009; active means hit-call score of the fitted dose curve at least 0.9, where 1 is the maximum)
human Retinoic Acid Receptor gamma (RARg), RARG (gene 5916), sequence (P13631 whole entry, looked up, the tested form may be a part): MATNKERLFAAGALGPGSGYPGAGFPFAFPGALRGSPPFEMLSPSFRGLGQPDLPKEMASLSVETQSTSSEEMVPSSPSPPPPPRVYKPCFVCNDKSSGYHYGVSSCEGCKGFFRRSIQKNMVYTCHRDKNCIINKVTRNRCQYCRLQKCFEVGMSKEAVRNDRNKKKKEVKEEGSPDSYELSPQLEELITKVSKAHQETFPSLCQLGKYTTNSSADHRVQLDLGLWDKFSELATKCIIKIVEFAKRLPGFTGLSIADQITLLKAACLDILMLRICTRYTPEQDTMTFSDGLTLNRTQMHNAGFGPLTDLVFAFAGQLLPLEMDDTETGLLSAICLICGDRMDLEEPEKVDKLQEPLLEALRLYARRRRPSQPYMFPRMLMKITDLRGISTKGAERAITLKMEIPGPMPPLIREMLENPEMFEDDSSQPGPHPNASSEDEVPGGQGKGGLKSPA
Method in brief: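 Readout: reporter transcript levels via RT-PCR, 6-FAM primer-extension labelling, HpaI digestion and capillary electrophoresis. Cells: HepG2 carrying transfected RARg-GAL4 chimera plus UAS reporter set. Dosing 24 h; DMSO negative control.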

Measured: AC50

E-selectin (Homo sapiens), sequence (P16581 whole entry, looked up): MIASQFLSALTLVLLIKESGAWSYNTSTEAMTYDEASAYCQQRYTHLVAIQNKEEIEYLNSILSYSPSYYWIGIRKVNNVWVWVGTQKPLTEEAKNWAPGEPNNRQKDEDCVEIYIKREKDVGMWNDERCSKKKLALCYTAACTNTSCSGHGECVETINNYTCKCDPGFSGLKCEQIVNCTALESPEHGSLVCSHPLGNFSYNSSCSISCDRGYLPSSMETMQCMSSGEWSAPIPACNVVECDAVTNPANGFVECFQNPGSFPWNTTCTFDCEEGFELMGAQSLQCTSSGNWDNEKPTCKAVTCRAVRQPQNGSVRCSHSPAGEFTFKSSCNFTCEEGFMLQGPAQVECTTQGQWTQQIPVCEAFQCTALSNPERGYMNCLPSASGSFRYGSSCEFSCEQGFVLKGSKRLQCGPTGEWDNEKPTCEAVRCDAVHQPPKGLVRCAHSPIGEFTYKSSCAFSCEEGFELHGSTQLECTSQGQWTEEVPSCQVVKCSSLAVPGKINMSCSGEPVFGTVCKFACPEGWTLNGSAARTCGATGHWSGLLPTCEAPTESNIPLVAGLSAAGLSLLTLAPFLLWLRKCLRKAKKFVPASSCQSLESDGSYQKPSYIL

O=C(O)C(F)(F)OC(F)(F)C(F)(F)OC(F)(F)F
active: [3] 17.9 µM and 15.4 µM | [8] 122 µM and 84.6 µM
not listed: [18] | [19] | [20]
inactive: all other assays above

ClC(Cl)c1ccccc1
not listed: [8] | [12] | [19] | [20]
inactive: all other assays above

COP(=O)(CCC(=O)NCO)OC
active: [2] 0.15 µM
inactive: [1] | [2] | [5] | [7] | [8] | [11] | [14] | [15] | [16] | [17]

Nc1ccc2ccccc2c1
active: [2] 9.1 µM
not listed: [4] | [12]
inactive: all other assays above

O=P1(N(CCCl)CCCl)NCCCO1 (stereo not given)
not listed: [4] | [6] | [11] | [12] | [13] | [18] | [19] | [20]
inactive: all other assays above

CSC(C)(C)C=NO
not listed: [6] | [8] | [9] | [10] | [12] | [13] | [19] | [20]
inactive: all other assays above

OCC1CO1 (stereo not given)
not listed: [4] | [6] | [9] | [11] | [12] | [18] | [19] | [20]
inactive: all other assays above

O=C(O)C=CC(F)(C(F)(F)F)C(F)(F)F
not listed: [4] | [6] | [10] | [12] | [19]
inactive: all other assays above

CN(C)C(=O)Cl
not listed: [4] | [8] | [10] | [11] | [12]
inactive: all other assays above

CC(C)(C)c1ccc(O)cc1
active: [9] 14.8 µM | [12] 69.3 µM
not listed: [4] | [6] | [10] | [13] | [19] | [20]
inactive: all other assays above

CC(O)C(F)(F)C(F)(F)F (stereo not given)
not listed: [4] | [10] | [12] | [13] | [20]
inactive: all other assays above

COC(=O)C(F)(F)C(F)(F)OC(F)(C(F)(F)F)C(F)(F)OC(F)=C(F)F (stereo not given)
active: [3] 8.47 µM and 26 µM and 10.1 µM | [8] 124 nM and 241 nM and 127 nM | [9] 6.57 µM and 19.5 µM and 5.88 µM
not listed: [4] | [6] | [12] | [20]
inactive: all other assays above

N#Cc1c(-c2ccc(Cl)cc2)[nH]c(C(F)(F)F)c1Br
active: [1] 6.03 µM | [2] 0.796 µM | [7] 393 nM | [8] 573 nM | [9] 0.585 µM | [15] 7.11 µM | [16] 0.169 µM | [17] 0.14 µM
not listed: [10] | [12]
inactive: all other assays above

OCC(F)(F)OC(F)(F)C(F)(F)OC(F)(F)C(F)(F)OC(F)(F)CO
active: [7] 5.95 µM and 35.3 µM | [12] 17.4 µM | [17] 16.2 µM
inactive: [1] | [2] | [3] | [5] | [8] | [9] | [20] | [11] | [13] | [14] | [15] | [16] | [17]

c1cc2c3c(cccc3c1)CC2
not listed: [4] | [11] | [12] | [18]
inactive: all other assays above

CCC1(c2ccccc2)C(=O)N=C(O)NC1=O (stereo not given)
not listed: [4] | [6] | [10] | [11] | [12] | [18] | [19] | [20]
inactive: all other assays above
